The whole screen tested about 3,600 compounds, of which about 900 (25%) were called active. How the calls were made is not given here. The list is a sample of the results. Potency and affinity values are given separately.
target: Protein Tat (Human immunodeficiency virus type 1 group M subtype B (isolate HXB2)) (UniProt P04608); experiment: inhibitors of Tat binding to TAR RNA, dose response, counter-screen for Vif-APOBEC3G degradation inhibitor project, biochemical, fluorescence polarization, FAM-labeled TAR RNA (AID 1117361); details: outcome: dose series up to 100 µM unless noted; series mostly up to 100 µM; inhibition: at the top concentration

| SMILES | outcome | inhibition |
| --- | --- | --- |
| C=CCN1C(=O)c2ccc(C(=O)N3CCN(c4ccccc4OC)CC3)cc2C1=O | inactive |  |
| COC(=O)c1cc(OC)c(OC)cc1NC(=O)c1ccco1 | inactive |  |
| C=CCN1C(=O)CSc2ccc(C(=O)NCc3ccco3)cc21 |  | 10.9% (inactive) |
| CCn1cc(C(=O)NCc2ccco2)c2cc(OC)c(OC)cc2c1=O |  | 2.73% (inactive) |
| CCOC(=O)C1=C(CNCCc2ccc(Cl)cc2)NC(=O)NC1c1ccc2c(c1)OCO2 (configuration not stated) | inactive |  |
| CCSc1nnc(NC(=O)c2ccc3ccccc3n2)s1 |  | 7.43% (inactive) |
| Cc1cc(C)n(-c2nc(Nc3ccccc3C(F)(F)F)nc(-n3nc(C)cc3C)n2)n1 | inactive |  |
| O=C(CSc1ccc2nnc(-c3cccnc3)n2n1)NCC1CCCO1 (configuration not stated) | inactive |  |
| Cc1c(NC(=O)/C(C#N)=C/C2CC=CCC2)c(=O)n(-c2ccccc2)n1C (configuration not stated) |  | 6.08% (inactive) |
| O=C(c1ccccc1Cl)N(C(=O)c1ccccc1Cl)c1nccc(-c2cccs2)n1 |  | 6.08% (inactive) |
| O=[N+]([O-])c1ccc(/C=N/Nc2nc(N3CCCC3)nc(N3CCCC3)n2)o1 |  | 7.01% (inactive) |
| Cc1ccccc1Cn1cc(NC(=O)c2cc(C3CC3)on2)cn1 |  | 8.25% (inactive) |
| CCOC(=O)N1CCN(C(=O)C2CCCN(S(=O)(=O)c3ccc(C)cc3)C2)CC1 (configuration not stated) |  | 12.2% (inactive) |
| CCN1CCN(c2ccc(S(=O)(=O)N3CCCCC3)cc2NC(=O)Cc2ccc(Cl)c(Cl)c2)CC1 | inactive |  |
| Clc1ccc(Nc2nc(C3CC3)cs2)cc1 | inactive |  |
| CCN(c1cccc(C)c1)S(=O)(=O)c1cnc[nH]1 | inactive |  |
| Cn1nc(-c2ccc(Cl)cc2)c2cc(C(=O)NCCCN3CCOCC3)sc21 |  | 3.38% (inactive) |
| Cn1nc(-c2ccc(Cl)cc2)c2cc(C(=O)N3CCN(C(=O)c4ccco4)CC3)sc21 |  | 2.03% (inactive) |
| O=C(O)CC(Cn1cnnn1)c1ccccc1 (configuration not stated) |  | 12.4% (inactive) |
| COc1ccc(Cl)cc1N(C)C(=O)CCNC(=O)Cn1cnc2ccccc2c1=O |  | 6.82% (inactive) |
| Cc1csc(=O)n1CC(=O)OCC(=O)c1ccc(Br)cc1 | inactive |  |
| CCOc1cccc(CN2CCCC(C(=O)Nc3cccc(-n4cccn4)c3)C2)c1 (configuration not stated) |  | 7.68% (inactive) |
| CC(=O)Nc1ccc(S(=O)(=O)Nc2nnc(C(C)C)s2)cc1 | inactive |  |
| CSc1nc(N2CCOCC2)c2c(c1C#N)CC(C)(C)OC2 |  | 4.73% (inactive) |

| SMILES | outcome | inhibition |
| --- | --- | --- |
| N#Cc1nc(-c2ccco2)oc1N1CCN(c2ccccc2)CC1 | inactive |  |
| CCOc1cc(S(=O)(=O)N(CC)CC)c(OCC)cc1-n1cnnn1 |  | 5.41% (inactive) |
| Cc1nnc(NC(=O)c2ccc(S(=O)(=O)N(C)Cc3ccccc3)cc2)o1 |  | 3.41% (inactive) |
| CC1(C)CC(Nc2ccc(Nc3ccccc3)cc2)CC(C)(C)N1 | inactive |  |
| CCC1=C2CC[C@H]3C(=O)NC(=O)[C@H]3[C@H]2[C@@]2(Cc3ccccc3)C(=NCC(=O)OC)OC(=O)N2C1=O |  | 1.65% (inactive) |
| Nc1nc(Sc2ccc([N+](=O)[O-])c3nonc23)c2[nH]cnc2n1 |  | 18.4% (inactive) |
| Nc1nc(SCc2nc3scc(-c4ccccc4)c3c(=O)[nH]2)n[nH]1 |  | 3.67% (inactive) |
| S=c1[nH]nc(Cn2nnc3ccccc32)n1-c1ccccc1 | inactive |  |
| COc1ccccc1C(=O)Nc1ccc(-c2nnc(SCC(=O)O)n2C)cc1 |  | 18.1% (inactive) |
| Cc1cc(C(=O)NNC(=O)CCC2CCCCC2)c(C)o1 | inactive |  |
| Cc1cc(/C=C2\SC(=S)NC2=O)c(C)n1C |  | 4.34% (inactive) |
| CCOC(=O)c1c(-c2cccs2)csc1NC(=O)CC(C)C |  | 5.41% (inactive) |
| O=C(O)c1ccc(N2C(=O)c3cccnc3C2=O)cc1 | inactive |  |
| Cc1ccc(C(=O)N2CCN(c3ccccc3)CC2)cc1C |  | 10.9% (inactive) |
| Cc1cc(/C=N/n2cnnc2)c(C)n1-c1cccc(Cl)c1 |  | 14.9% (inactive) |
| Cc1c(C=O)c(C=O)c(C)n1Cc1ccccc1 |  | 11.6% (inactive) |
| CC(=O)C1CCN(Cc2ccccc2)CC1 |  | 13% (inactive) |
| Cc1ccc(-n2nc(C(=O)O)c3ccccc3c2=O)cc1C |  | 0.68% (inactive) |
| O=C(OC(C(=O)NCc1cccs1)c1ccccc1Cl)c1ccco1 (configuration not stated) | inactive |  |
| O=S(=O)(c1cccc2ccccc12)n1nnc2ccccc21 |  | 2.7% (inactive) |
| O=C(OCn1cncn1)c1ccc(Cl)cc1Cl |  | 0.68% (inactive) |
| CC(C)(C)OC(=O)N1CCC[C@H]1c1nnc(SC/C=C/c2ccccc2)o1 |  | 9.46% (inactive) |
| Clc1ccc(C2=Nn3c(nnc3-c3cc(-c4ccccc4)n[nH]3)SC2)cc1 |  | 8.78% (inactive) |
| O=C(O)c1ccc2c(c1)N(Cc1cccc(F)c1)C(=O)CS2 | inactive |  |

| SMILES | outcome | inhibition |
| --- | --- | --- |
| Cc1cc(NS(=O)(=O)c2cc(Cl)sc2Cl)no1 |  | 4.34% (inactive) |
| O=C(O)c1cc(-c2ccccc2)on1 | inactive |  |
| COc1ccc(C(=O)N2CCCC(C(=O)N3CCCCCC3)C2)cc1 (configuration not stated) |  | 4.05% (inactive) |
| Cc1ccc(S(=O)(=O)N(C)CC(O)Cn2c3ccccc3c3ccccc32)cc1 (configuration not stated) |  | 6.08% (inactive) |
| COc1cc(/C=C2/C(=O)N(c3ccc(Br)cc3)N=C2C)cc(OC)c1OC |  | 5.68% (inactive) |
| CC(=O)Nc1ccc(OCC(=O)N2CCc3ccccc3C2)cc1 | inactive |  |
| CCn1ncc(/C=C/C(=O)NCc2cn(C)nc2C)c1C |  | 4.05% (inactive) |
| Cn1c(=O)cc(SCC(=O)NCCCN2CCOCC2)c2ccccc21 | inactive |  |
| O=C(c1ccccc1)N1CCN(c2ccc(Cl)cc2)CC1 |  | 12.8% (inactive) |
| Cc1ccc(-c2nc(-c3ccccc3)no2)cc1 | inactive |  |
| Cc1cccc(C)c1NC(=O)Cn1c(=O)n(CCCC(=O)NCc2ccco2)c(=O)c2sccc21 |  | 1.36% (inactive) |
| NS(=O)(=O)c1ccc(N=Nc2ccc(=O)[nH]c2O)cc1 |  | 5.01% (inactive) |
| COc1cc(NC(=O)CSCC(=O)N(C)C2CCCCC2)cc(OC)c1 |  | 1.65% (inactive) |
| Cc1ccccc1OCC(=O)OCC(=O)c1ccc(OC(=O)c2ccccc2)cc1 |  | 3.67% (inactive) |
| Cc1ccc(Nc2nc(C(=O)NCc3ccco3)cs2)cc1 |  | 12.8% (inactive) |
| c1coc(CNc2nc(-c3cccs3)cs2)c1 |  | 20.6% (inactive) |
| COCCOC(=O)CC1=NC(=O)CS1 | inactive |  |
| Cc1cc(C)c(Cc2c(C)nc3c(C(=O)NCc4ccco4)cnn3c2C)c(C)c1 |  | 2.73% (inactive) |
| Cc1cc(C(F)F)n2ncc(C(=O)NCc3ccccc3C(F)(F)F)c2n1 | inactive |  |
| COc1cc(OC)cc(C(=O)NC(=S)N2CCN(c3ccc(C(F)(F)F)cc3[N+](=O)[O-])CC2)c1 |  | 2.7% (inactive) |
| CSCCC(NC(N)=O)C(=O)NCc1ccc(Cl)cc1 (configuration not stated) |  | 2.7% (inactive) |
| COc1ccc(N2C(=O)CC(Sc3nc(C)c4c(n3)CCCC4)C2=O)cc1 (configuration not stated) |  | 6.08% (inactive) |
| O=S(=O)(c1ccc(S(=O)(=O)N2CCCC2)cc1)N1CCCCCC1 | inactive |  |
| CC(C)(C)c1ccc(S(=O)(=O)N2CCCCC2)cc1 |  | 17.3% (inactive) |
